Source: PubChem BioAssay
Activity calls are given as the source filed them. Unless noted, how the calls were made is not given here.

What was measured:
[1] = resazurin metabolic signal in HepG2 cells – cell-based, resazurin fluorescence, 24 h, PK04 Diversity Set, profiling panel (AID 1172); details: HepG2 viability, higher = more signal
[2] = budding yeast growth changes without added modifier – OD600, strain BY4716, 24 h, basal condition, primary screen (AID 1173); details: S. cerevisiae BY4716 growth, OD600, 24 h; higher = more signal, called active from +8 up or from −8 down
[3] = viability profiling in MM1S myeloma cells – cell-based, resazurin fluorescence, basal, 24 h, PK04 Diversity Set, profiling panel (AID 1174); details: higher = more signal, called active from +8 up or from −8 down;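 further: MM1S multiple myeloma cell line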
[4] = molecular target: Dihydroorotate dehydrogenase (quinone), mitochondrial (Plasmodium falciparum (isolate 3D7)) (UniProt Q08210); assay: inhibition of P. falciparum DHODH – biochemical, C-terminal His tag, absorbance 600 nm, primary screen (AID 1175); details: PfDHODH enzyme, DCIP absorbance 600 nm; higher = more signal, called active from +8 up or from −8 down;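 further: recombinant parasite enzyme with a five histidine tag at its C terminus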
Dihydroorotate dehydrogenase (quinone), mitochondrial (Plasmodium falciparum (isolate 3D7)), sequence (Q08210 whole entry, looked up): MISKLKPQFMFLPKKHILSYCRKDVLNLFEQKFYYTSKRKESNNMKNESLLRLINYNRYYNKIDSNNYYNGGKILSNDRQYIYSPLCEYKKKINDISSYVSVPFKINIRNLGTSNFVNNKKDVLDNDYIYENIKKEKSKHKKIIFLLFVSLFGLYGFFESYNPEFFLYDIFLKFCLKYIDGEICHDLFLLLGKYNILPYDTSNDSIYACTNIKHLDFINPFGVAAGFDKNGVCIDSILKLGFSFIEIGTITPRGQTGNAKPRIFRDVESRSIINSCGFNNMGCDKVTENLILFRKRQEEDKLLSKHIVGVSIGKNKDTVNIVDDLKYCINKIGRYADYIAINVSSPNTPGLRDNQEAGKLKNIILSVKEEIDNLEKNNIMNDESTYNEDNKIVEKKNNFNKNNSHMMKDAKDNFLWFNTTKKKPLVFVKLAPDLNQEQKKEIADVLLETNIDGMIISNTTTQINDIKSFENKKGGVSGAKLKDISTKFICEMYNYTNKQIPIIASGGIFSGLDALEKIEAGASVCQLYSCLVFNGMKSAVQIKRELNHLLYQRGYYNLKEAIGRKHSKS

[5] = inhibition of PAO1 biofilm formation – strain PAO1, LB-PBS medium, absorbance 600 nm, primary screen (AID 1176); details: P. aeruginosa PAO1 growth/biofilm, A600, 12 h; higher = more signal
[6] = growth modulation of vineyard yeast isolate – strain RM11-1a, OD600, basal, 24 h, primary screen (AID 1177);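 further: cultures grown under basal conditions with no added stressor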; details: S. cerevisiae RM11-1a growth, OD600, 24 h; higher = more signal, called active from +8 up or from −8 down
[7] = growth of efflux-deficient E. coli DRC39 – strain DRC39, OD650, 24 h, E. coli filamentation inducers, primary screen (AID 1178);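 further: growth measured as culture turbidity by optical density at 650 nm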; details: E. coli DRC39 acrAB, higher = more signal, called active from +8 up or from −8 down
[8] = growth of efflux-deficient E. coli DRC39 – strain DRC39, OD650, 48 h, E. coli filamentation inducers, primary screen (AID 1179);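 further: screen aims at cell division blockers that make cells filament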; details: E. coli DRC39 delta-acrAB growth, higher = more signal, called active from +8 up or from −8 down
[9] = viability profiling in RPMI8226 myeloma cells – cell-based, resazurin fluorescence, basal, 24 h, PK04 Diversity Set, profiling panel (AID 1180); details: higher = more signal;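 further: RPMI8826 multiple myeloma cell line at 5000 cells per well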
[10] = molecular target: E3 ubiquitin-protein ligase XIAP (Homo sapiens) (UniProt P98170); assay: small molecules binding XIAP protein – biophysical, small-molecule microarray, fluorescence 635 nm, primary screen (AID 1181); details: higher = more signal;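 further: score merges 667 nm emission and signal to noise over triplicate slides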
E3 ubiquitin-protein ligase XIAP (Homo sapiens), sequence (P98170 whole entry, looked up, the tested form may be a part): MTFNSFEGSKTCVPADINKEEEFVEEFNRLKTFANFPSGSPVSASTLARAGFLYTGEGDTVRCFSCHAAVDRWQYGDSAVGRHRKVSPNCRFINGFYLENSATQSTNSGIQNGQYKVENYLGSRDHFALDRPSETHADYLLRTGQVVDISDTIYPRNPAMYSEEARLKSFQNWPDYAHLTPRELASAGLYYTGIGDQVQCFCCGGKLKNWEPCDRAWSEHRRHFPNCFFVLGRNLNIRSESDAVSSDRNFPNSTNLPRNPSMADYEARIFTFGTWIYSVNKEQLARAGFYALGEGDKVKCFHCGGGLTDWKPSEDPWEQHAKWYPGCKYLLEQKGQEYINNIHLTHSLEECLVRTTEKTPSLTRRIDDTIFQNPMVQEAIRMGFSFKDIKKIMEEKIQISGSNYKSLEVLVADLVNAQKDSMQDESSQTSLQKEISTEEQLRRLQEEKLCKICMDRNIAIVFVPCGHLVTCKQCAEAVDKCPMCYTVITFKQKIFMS

[11] = tested on: XIP peptide (Xip251-270) binding; assay: XIP fragment 251-270 binding compounds – biochemical, small-molecule microarray, fluorescence 635/667 nm, 0.1 µg/mL protein, primary screen (AID 1182); details: fluorescent protein binding, 635 nm, higher = more signal, called active from +8 up or from −8 down
XIP peptide (Xip251-270) = assay: compounds binding XIP fragment 251-270 – biochemical, small-molecule microarray, fluorescence 635/667 nm, 0.5 µg/mL protein, primary screen (AID 1183); details: fluorescence 635 nm, higher = more signal
[12] = blood-stage malaria parasite viability loss – strain 3D7, DAPI fluorescence, 100 nL, primary screen (AID 1184);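 further: parasites grown inside human red blood cells in medium with human serum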; details: P. falciparum 3D7 growth, 3 d, higher = more signal
[13] = molecular target: Homeobox protein Hox-A13 (Mus musculus) (UniProt Q62424); assay: disruptors of Hoxa13 oligonucleotide interaction – biochemical, fluorescence polarization, labeled oligonucleotide, primary screen (AID 1185); details: Hoxa13:DNA binding, 15 min, higher = more signal, called active from +8 up or from −8 down
Homeobox protein Hox-A13 (Mus musculus), sequence (Q62424 whole entry, looked up): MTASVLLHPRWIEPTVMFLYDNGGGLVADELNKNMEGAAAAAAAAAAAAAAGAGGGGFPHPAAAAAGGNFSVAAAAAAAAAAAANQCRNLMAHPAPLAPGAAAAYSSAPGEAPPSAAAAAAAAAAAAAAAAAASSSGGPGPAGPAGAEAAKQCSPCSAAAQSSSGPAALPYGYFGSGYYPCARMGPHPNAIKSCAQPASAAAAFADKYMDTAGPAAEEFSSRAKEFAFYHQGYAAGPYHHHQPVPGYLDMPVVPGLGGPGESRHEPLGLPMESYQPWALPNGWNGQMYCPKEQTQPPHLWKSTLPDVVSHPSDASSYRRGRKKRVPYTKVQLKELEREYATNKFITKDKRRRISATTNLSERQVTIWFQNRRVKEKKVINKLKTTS

[14] = blockers of DNA damage checkpoint Chk1 activation – imaging, HeLa, hydroxyurea, phospho-Chk1 antibody, percent positive cells, primary screen (AID 1186); details: hydroxyurea-induced phospho-Chk1 immunofluorescence imaging, higher = more signal
[15] = blockers of DNA damage checkpoint Chk1 activation – imaging, HeLa, hydroxyurea, phospho-Chk1 nuclear intensity, primary screen (AID 1187); details: hydroxyurea-induced phospho-Chk1 immunofluorescence imaging, higher = more signal

Structure (SMILES)	z-score [1]	z-score [2]	z-score [3]	composite z-score [4]	z-score [5]	z-score [6]	z-score [7]	z-score [8]	z-score [9]	composite z-score [10]	composite z-score [11]	composite z-score (XIP peptide (Xip251-270))	z-score [12]	z-score [13]	z-score [14]	z-score [15]
[N-]=[N+]=NCc1ccccc1C[C@]1(C(=O)NCC(O)CO)N=C(c2ccc(OCCCO)cc2)O[C@H]1c1ccccc1CN=[N+]=[N-] (stereo partly drawn)	-0.459	-0.804 (inactive)	-0.449 (inactive)	-0.212 (inactive)	1.09 (inactive)	0.18 (inactive)	0.78 (inactive)	-0.012 (inactive)	-0.881	-0.149	0.311 (inactive)	0.75	-2.78	-0.829 (inactive)	0.458 (inactive)	0.414 (inactive)
COC(=O)[C@@]1(Cc2ccc(OC)cc2)[C@H]2c3cc(C(=O)N(C)C)n(CCc4c[nH]c5ccc(O)cc45)c3C[C@H]2CN1C(=O)c1ccccc1	-0.855	1.29 (inactive)	-1.64 (inactive)	-0.568 (inactive)	0.15 (inactive)	0.599 (inactive)	-0.135 (inactive)	0.301 (inactive)	-2.36	0.201	0.545 (inactive)	0.657	-1.73	-1.44 (inactive)	0.453 (inactive)	-0.541 (inactive)
CC1CC/C=C\[C@H]2OC34C=CCN(c5ccc6ccccc6c5)C(=O)[C@H]3N(C(CO)C(C)C)C(=O)[C@@H]4C2C(=O)O1 (stereo partly drawn)	-0.452	-0.0979 (inactive)	-0.241 (inactive)	-2.17 (inactive)	-0.332 (inactive)	-0.319 (inactive)	0.0932 (inactive)	0.154 (inactive)	-0.315	0.558	0.17 (inactive)	-0.0558	-0.571	-6.57 (inactive)	0.174 (inactive)	0.604 (inactive)
CC(C)C(O)C1C=CC2C(=O)N(C)C(=O)C2N1N(c1ccccc1)c1ccccc1 (stereo not drawn)	0.207	0.72 (inactive)	-1.62 (inactive)	0.85 (inactive)	0.186 (inactive)	0.879 (inactive)	-0.841 (inactive)	0.195 (inactive)	-0.583	0.23	0.618 (inactive)	0.123	0.0202	-4.48 (inactive)	0.307 (inactive)	0.0802 (inactive)
CCOC(=O)[C@H]1C/C=C/C[C@H](C(=O)OCC)C(=O)O[C@H]2[C@@H](OC)O[C@H](CO)[C@@H](OC(=O)Nc3ccc(OC)cc3)[C@@H]2OC1=O	-1.45	-0.0211 (inactive)	-2.07 (inactive)	0.214 (inactive)	0.979 (inactive)	0.864 (inactive)	0.391 (inactive)	1.25 (inactive)	-1.08	0.191	0.568 (inactive)	0.601	-1.71	-0.589 (inactive)	0.178 (inactive)	0.395 (inactive)
COc1cc(OC)c(C(O)C2C=CC3C(=O)N(c4ccccc4)C(=O)C3N2Nc2ccc(C#N)cc2)cc1Br (stereo not drawn)	-0.99	-6.31 (inactive)	-0.408 (inactive)	1.49 (inactive)	0.984 (inactive)	-0.759 (inactive)	-0.628 (inactive)	-0.0118 (inactive)	-0.758	-0.0181	3.12 (inactive)	0.796	-0.365	-3.36 (inactive)	-0.002 (inactive)	-0.795 (inactive)
C=CCOC(=O)[C@H]1[C@@H]2C(=O)O[C@@H](c3ccccc3)[C@@H](c3ccccc3)N2[C@@H](c2ccc(OCCOC(=O)[C@H]3C[C@H]4C(=O)N[C@@H](Cc5ccccc5)C(=O)N4[C@H]3c3ccc(O)cc3)cc2)[C@]12C(=O)Nc1ccc(I)cc12	-0.16	1.82 (inactive)	-0.417 (inactive)	-1.16 (inactive)	4.1 (inactive)	1.66 (inactive)	-0.359 (inactive)	-0.293 (inactive)	0.194	0.0981	0.451 (inactive)	0.768	-1.62	1.21 (inactive)	-0.688 (inactive)	-0.476 (inactive)
CCCC[C@@H]1C[C@H]1[C@@H](NC(=O)c1cccnc1)c1ccc(-c2ccccc2)cc1	1.6	-3.34 (inactive)	1.1 (inactive)	-0.106 (inactive)	-0.0982 (inactive)	-0.402 (inactive)	-0.88 (inactive)	-0.762 (inactive)	2.9	0.0302	-0.414 (inactive)	-0.0356	-0.814	-3.43 (inactive)	0.577 (inactive)	0.452 (inactive)
NC(=O)NCC#Cc1ccc2c(c1)[C@]1(C(=O)N2)[C@H](C(=O)O)[C@H]2C(=O)O[C@H](c3ccccc3)[C@H](c3ccccc3)N2[C@@H]1c1ccccc1OCCO	1.03	-1.81 (inactive)	0.837 (inactive)	-0.988 (inactive)	2.75 (inactive)	-0.888 (inactive)	0.525 (inactive)	1.16 (inactive)	1	-0.0599	0.638 (inactive)	0.823	0.828	-5.72 (inactive)	-0.0005 (inactive)	0.287 (inactive)
COC1(C)CN(Cc2ccccc2Br)[C@H](/C=C/c2ccccc2)[C@H](Cc2ccccc2)O1 (stereo partly drawn)	1.1	-0.138 (inactive)	0.832 (inactive)	-0.167 (inactive)	0.331 (inactive)	0.44 (inactive)	0.531 (inactive)	0.523 (inactive)	1.2	-0.102	-0.181 (inactive)	-0.13	0.502	0.471 (inactive)	-1.6 (inactive)	-2.34 (inactive)
C=CCNC(=O)[C@@H]1[C@H]2C(=O)O[C@H](c3ccccc3)[C@H](c3ccccc3)N2[C@H](c2ccc(OCCO)cc2)[C@@]12C(=O)N(C(=O)OCCOC)c1ccc(C#CC3=CCCCC3)cc12	-0.344	1.83 (inactive)	-0.897 (inactive)	-1.47 (inactive)	2.17 (inactive)	2.57 (inactive)	-0.713 (inactive)	-0.206 (inactive)	-1.66	-0.426	0.0094 (inactive)	0.659	-2.19	0.713 (inactive)	0.201 (inactive)	0.474 (inactive)
COCCOC(=O)N1C(=O)[C@@]2(c3cc(C#CC4=CCCCC4)ccc31)[C@H](c1ccc(O)cc1)N1[C@H](c3ccccc3)[C@H](c3ccccc3)OC(=O)[C@H]1[C@@H]2C(=O)Nc1nc2ccccc2s1	-0.477	0.175 (inactive)	0.0007 (inactive)	-0.399 (inactive)	1.44 (inactive)	0.297 (inactive)	-0.61 (inactive)	0.0717 (inactive)	-0.0867	0.0114	0.863 (inactive)	0.843	-1.32	1.05 (inactive)	0.0256 (inactive)	0.125 (inactive)
O=C1O[C@@H](c2ccccc2)[C@@H](c2ccccc2)N2[C@@H](c3ccccc3OCCO)[C@]3(C(=O)Nc4ccc(C#CCCO)cc43)[C@@H](C(=O)Nc3nc4ccccc4s3)[C@H]12	-0.0116	0.282 (inactive)	-0.095 (inactive)	-0.176 (inactive)	0.986 (inactive)	2.39 (inactive)	-0.233 (inactive)	0.695 (inactive)	-0.226	-0.145	0.767 (inactive)	0.698	-2.14	-2.2 (inactive)	-0.0607 (inactive)	0.0274 (inactive)
O=C1NC(=O)C2C1C=CC(C(O)c1ccc3c(c1)OCO3)N2Nc1ccccn1 (stereo not drawn)	-0.861	-0.117 (inactive)	-0.854 (inactive)	0.315 (inactive)	1.89 (inactive)	-0.86 (inactive)	0.812 (inactive)	1.3 (inactive)	-0.431	0.0185	0.307 (inactive)	0.247	0.453	-1.69 (inactive)	0.095 (inactive)	0.14 (inactive)
COC(=O)[C@@]1(Cc2ccc(OC)cc2)[C@H]2c3cc(C(=O)N(C)C)n(Cc4ccccc4)c3C[C@H]2CN1C(=O)c1ccccc1	2.31	-0.373 (inactive)	-1.15 (inactive)	0.171 (inactive)	0.756 (inactive)	0.692 (inactive)	0.111 (inactive)	0.892 (inactive)	-1.66	0.0791	0.0961 (inactive)	-0.248	-0.921	-0.853 (inactive)	-0.342 (inactive)	-0.687 (inactive)
CN(C)CCCNC(=O)[C@@]1(C)c2ccccc2C(=O)N(Cc2cc(C(F)(F)F)cc(C(F)(F)F)c2)[C@H]1c1ccc(CO)cc1	-1.19	-0.808 (inactive)	-0.244 (inactive)	0.779 (inactive)	1.98 (inactive)	0.874 (inactive)	0.365 (inactive)	-1.39 (inactive)	-0.0867	-0.239	0.23 (inactive)	-0.987	-1.27	-2.7 (inactive)	-0.0172 (inactive)	-0.0753 (inactive)
C[C@@H](OCc1ccccc1)C1NC(=O)[C@@]23C(=O)N[C@@H](Cc4ccccc4)C2[C@H](C)[C@@]2(C)O[C@H]2C3/C=C/C/C=C\CNC(=O)CNC1=O (stereo partly drawn)	-0.816	-0.303 (inactive)	-0.555 (inactive)	-0.402 (inactive)	0.662 (inactive)	-0.509 (inactive)	0.0899 (inactive)	-0.754 (inactive)	-0.724	-0.0351	-0.153 (inactive)	-0.796	-0.748	-7.11 (inactive)	0.631 (inactive)	0.734 (inactive)
COc1ccc(C#Cc2ccc3c(c2)[C@]2(C(=O)N3)[C@H](C(=O)N3CCc4cc(OC)c(OC)cc4C3)[C@H]3C(=O)O[C@H](c4ccccc4)[C@H](c4ccccc4)N3[C@@H]2c2ccc(O)cc2)cc1	-0.235	0.507 (inactive)	-0.443 (inactive)	-0.719 (inactive)	1.45 (inactive)	1.36 (inactive)	0.0877 (inactive)	0.307 (inactive)	-0.482	-0.277	0.786 (inactive)	0.578	-1.48	-1.05 (inactive)	-0.24 (inactive)	-0.218 (inactive)
